The values below come from PubChem BioAssay (Tox21).

Inconclusive results are not listed. Values without a mark were called inactive. Calls of active or inactive are those of the source. Calls follow the shape of the dose curve; as a rule, active = well fitted cell-killing curve with a large enough effect in the repeat runs; inconclusive = weak or mixed curves, or effect the other way; inactive = flat fitted curve, though single readings scatter.
% is scaled to controls: 0 for no effect and ±100 for the full control effect; potency is read from the fitted curve at half-maximal effect.

A short description of this assay: cAMP Responsive Elements (CRE) small molecule agonists, cell-based qHTS assay: qHTS cell viability counter screen (AID 2060914).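 Also: viability read after 3 h of compound exposure; nearly all actives have a fitted effect of over 50% in size.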 As to conditions: CRE-bla HEK293T viability, CellTiter-Glo luminescence, 5 h; series mostly up to 92.4 µM; activity change, negative = cytotoxicity: at the top concentration. The text has this: National Center for Advancing Translational Sciences [NCATS]
Division of Preclinical Innovation [DPI]
U.S. Environmental Protection Agency [EPA]
National Institutes of Environmental Health Sciences [NIEHS]
National Toxicology Program [NTP]
U.S. Food and Drug Administration [FDA]
CREB (cyclic-AMP Responsive Element Binding Protein) is a cellular transcription factor. It binds to certain DNA sequences called cAMP Responsive Elements (CRE) and regulates the transcription of the genes. […] This cell line can be used to find agonists/antagonists of the cyclic AMP signaling pathway. The activation of the report gene under culture conditions can be detected by fluorescence intensity. This cell line has been used to screen the Tox21 10K compound library to identify agonists that induce oxidative stress. The cytotoxicity of the Tox21 compound library against the CRE-bla cell line was tested in parallel by measuring the cell viability using CellTiter-Glo assay (Promega, Madison, WI) in the same wells.
Tox21 Assay Protocol Summary:
CRE-bla Hek 293T cells were suspended in assay medium (DMEM containing 10% dialyzed FBS, 0.1 mM NEAA, 1 mM sodium pyruvate and 25 mM HEPES) and dispensed at 2,000 cells/5 uL /well into 1536-well black wall/clear bottom plates using a Multidrop Combi (ThermoFisher Scientific, Waltham, MA) dispenser. After the assay plates were incubated at 37 C/5% CO2 for 18 hrs, 23 nL of compounds dissolved in DMSO, positive controls or DMSO only was transferred to the assay plate by a pintool workstation (Kalypsys, San Diego, CA). After the plates were incubated at 37 C/5% CO2 for 3 hrs, 1 uL of LiveBLAzer B/G FRET substrate (Invitrogen, Carlsbad, CA) was added to each well using Bioraptr Flying Reagent Dispenser (FRD, Aurora Discovery, San Diego, CA). The plates were incubated at room temperature for 2 h, then fluorescence intensities were measured using an Envision plate reader (PerkinElmer, Shelton, CT) at Excitation 405nm, Emission 460nm and 530nm. The % activity was determined from the ratio of 460nm/530nm. For cell viability readout that measures cytotoxicity, 4 uL /well of CellTiter-Glo reagent was added into the assay plates using Bioraptr FRD. After 30 min incubation at room temperature, the luminescence intensity in the assay plates was measured using a ViewLux (PerkinElmer, Shelton, CT) plate reader.
Background: Quantitative high-throughput screening tests each substance at several concentrations.
`O=C/C(Cl)=C(/Cl)C(=O)O`: the Potency result is “inactive”.

As to `O=C/C=C/c1ccco1`, the “activity change, negative = cytotoxicity” value was -11.2%.

Regarding `O=C(O)c1ccc(=O)[nH]c1`, the “activity change, negative = cytotoxicity” value was 8.68% [at 42.5 µM].

Turning to `ClC1=C(Cl)C2(Cl)C3C(Cl)C=CC3C1(Cl)C2(Cl)Cl` (stereo not given), the Potency entry was “inactive”.

As for `Cc1ccccc1OP(=O)(Oc1ccccc1C)Oc1ccccc1C`, the “activity change, negative = cytotoxicity” value was 0.212%.

For the compound `CC[N+]1(C)CCCC1`, the Potency result is “inactive”.

In the case of `CS(=O)(=O)c1cc(C(F)(F)F)ccc1C(=O)c1cnoc1C1CC1`, the “activity change, negative = cytotoxicity” value was 2.42%.

For `CCN1CCCC1CNC(=O)C(O)(c1ccccc1)c1ccccc1` (stereo not given), the “activity change, negative = cytotoxicity” value is -8.49% [at 42.5 µM].

Turning to `O=C(O)CCCCCCNC1c2ccccc2CCc2ccccc21`, the “activity change, negative = cytotoxicity” value was -0.669% [at 42.5 µM].

With `CC1COC(Cn2cncn2)(c2ccc(Oc3ccc(Cl)cc3)cc2Cl)O1` (stereo not given), the “activity change, negative = cytotoxicity” value is -16.9%.

Take `C1CN2CCC1CC2`: the “activity change, negative = cytotoxicity” value was 1.99% [at 42.5 µM].

Consider `CON(C)C(=O)Nc1ccc(Cl)c(Cl)c1`, for which the Potency entry was “inactive”.

`CCC(C)(C)c1cc(-n2nc3ccccc3n2)c(O)c(C(C)(C)CC)c1`: the “activity change, negative = cytotoxicity” value is 3.82%.

Take `CCOP(=S)(OCC)SCS(=O)(=O)C(C)(C)C`: the “activity change, negative = cytotoxicity” value is -11.4%.

On to `Cn1sc(Cl)cc1=O`, for which the “activity change, negative = cytotoxicity” value is 4.87%.

Regarding `Oc1cc(Cl)ccc1Oc1ccc(Cl)cc1Cl`, the Potency is 62.6 µM (active).

`CCOC(=O)/C=C(C)/C=C/C[C@@H](C)CCCC(C)C`: the “activity change, negative = cytotoxicity” value is 15.8%.

`COC(=O)C(C)N(C(=O)Cc1ccccc1)c1c(C)cccc1C` (stereo not given): the “activity change, negative = cytotoxicity” value is -0.782%.

In the case of `Cc1ccc(N)c(N)c1`, the Potency entry was “inactive”.

Regarding `c1ccc(OP(Oc2ccccc2)Oc2ccccc2)cc1`, the Potency result was “inactive”.

For `Cc1cccc(C)c1N`, the Potency entry is “inactive”.

For `ClCCN1CCCC1`, the “activity change, negative = cytotoxicity” value was -1.95% [at 42.5 µM].

Take `O=C(NCO)NCO`: the “activity change, negative = cytotoxicity” value was 8.93%.

Take `CCOP(=S)(OCC)Oc1nc(Cl)c(Cl)cc1Cl`: the “activity change, negative = cytotoxicity” value was -17.4%.

For `N#CC(Cl)(Cl)Cl`, the “activity change, negative = cytotoxicity” value is 9.54%.

In the case of `CN(C)c1ccc(N(C)C)cc1`, the “activity change, negative = cytotoxicity” value was -13.2%.

For the compound `O=C(O)c1cc(Oc2ccc(C(F)(F)F)cc2Cl)ccc1[N+](=O)[O-]`, the Potency entry is “inactive”.

Take `C[N+](=O)[O-]`: the “activity change, negative = cytotoxicity” value is -2.67%.

For `CN(C)N=O`, the Potency entry was “inactive”.

Consider `Cc1cc(C)c(C(=O)P(=O)(C(=O)c2c(C)cc(C)cc2C)c2ccccc2)c(C)c1`, for which the “activity change, negative = cytotoxicity” value was -9.97%.

`CCC(=O)c1ccc(Cl)cc1`: the “activity change, negative = cytotoxicity” value is 9.67%.

On to `O=C(O)C(F)(F)C(F)(F)C(F)(F)C(F)(F)C(F)(F)C(F)(F)C(F)(F)C(F)(F)C(F)(F)C(F)(F)F`, for which the “activity change, negative = cytotoxicity” value is 3.5%.

Turning to `CC1(C)COP(Oc2ccccc2)OC1`, the “activity change, negative = cytotoxicity” value is -1%.

`Cc1cc(Cl)ccc1O`: the Potency entry was “inactive”.

In the case of `CCN(C(C)=O)c1cccc(-c2ccnc3c(C#N)cnn23)c1`, the “activity change, negative = cytotoxicity” value is -10.1% [at 42.5 µM].

`O=[N+]([O-])c1ccc(Oc2ccc(C(F)(F)F)cc2[N+](=O)[O-])cc1`: the “activity change, negative = cytotoxicity” value is -1.03%.

For `CCCCOC(=O)COC(=O)c1ccccc1C(=O)OCCCC`, the Potency entry was “inactive”.

`CCC[CH2][Sn]([Cl])([Cl])[Cl]`: the Potency entry is “inactive”.

Turning to `CC1OC(C)OC(C)O1` (stereo not given), the Potency entry was “inactive”.

With `CC(Oc1cc(Cl)c(Cl)cc1Cl)C(=O)O` (stereo not given), the “activity change, negative = cytotoxicity” value is 0.729%.
